# Assay results from PubChem BioAssay (Tox21).
# “And” between values parts separate entries of the source, which are not always exact repeats. Equal values may be shown once. Results filed as inconclusive are left out. Entries that show only a call come without a potency. The source made the active and inactive calls. Unless noted, the call rests on the fitted dose curve.
# Key:
# [1] = Nuclear factor erythroid 2-related factor 2/antioxidant responsive element (Nrf2/ARE) small molecule agonists: qHTS cell viability counter screen in human keratinocytes (AID 1919968; active means well fitted curve in the direction sought with a large enough effect in the repeat runs; an effect the other way counts as inactive or inconclusive; further: nearly all actives have a fitted effect of over 55% in size; further: potency means the concentration at half of the fitted maximal effect)
# Summary of the method: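 CellTiter-Fluor fluorescence, read 1 h after reagent, gave viability in the same wells as the ARE-luciferase assay. KeratinoSens cells (1,500/well) had 23 h compound exposure at 37 C/5% CO2 following 5 h plating.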
# [2] = Nuclear factor erythroid 2-related factor 2/antioxidant responsive element (Nrf2/ARE) small molecule agonists: luciferase reporter gene qHTS assay in human keratinocytes (AID 1919969); further: nearly all actives have a fitted effect of over 35% in size; further: potency means the concentration at half of the fitted maximal effect
# [3] = biological target: Gonadotropin-releasing hormone receptor (Homo sapiens) (UniProt P30968); assay: Human gonadotropin-releasing hormone receptor (GnRHR) small molecule agonists, calcium flux assay in GnRHR-HEK293 cells (AID 1920063); further: nearly all actives have a fitted effect of over 35% in size; further: potency means the concentration at half of the fitted maximal effect
# Gonadotropin-releasing hormone receptor (Homo sapiens), sequence (P30968 whole entry, looked up): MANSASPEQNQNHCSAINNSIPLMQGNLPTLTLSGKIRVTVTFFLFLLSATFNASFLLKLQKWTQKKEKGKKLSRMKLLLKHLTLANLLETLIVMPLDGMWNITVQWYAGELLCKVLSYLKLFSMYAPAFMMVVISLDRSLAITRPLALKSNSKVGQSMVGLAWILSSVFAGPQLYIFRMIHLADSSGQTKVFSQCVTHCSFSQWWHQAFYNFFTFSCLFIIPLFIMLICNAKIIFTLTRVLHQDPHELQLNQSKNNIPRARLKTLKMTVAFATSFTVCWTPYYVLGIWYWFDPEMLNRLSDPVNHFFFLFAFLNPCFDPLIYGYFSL
# Summary of the method: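 Agonist mode: compounds at 15 concentrations, in triplicate, went onto calcium dye-loaded GnRHR-HEK293 cells. Intracellular calcium was then followed as 480/540 nm fluorescence at 1 s intervals over 3 min.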
# [4] = biological target: KiSS-1 receptor (Homo sapiens) (UniProt Q969F8); assay: Human kisspeptin (KISS1R) small molecule agonists, calcium flux assay in KISS1R-HEK293 cells (AID 1920064; active means well fitted curve in the direction sought with a large enough effect in the repeat runs; an effect the other way counts as inactive or inconclusive)
# KiSS-1 receptor (Homo sapiens), sequence (Q969F8 whole entry, looked up): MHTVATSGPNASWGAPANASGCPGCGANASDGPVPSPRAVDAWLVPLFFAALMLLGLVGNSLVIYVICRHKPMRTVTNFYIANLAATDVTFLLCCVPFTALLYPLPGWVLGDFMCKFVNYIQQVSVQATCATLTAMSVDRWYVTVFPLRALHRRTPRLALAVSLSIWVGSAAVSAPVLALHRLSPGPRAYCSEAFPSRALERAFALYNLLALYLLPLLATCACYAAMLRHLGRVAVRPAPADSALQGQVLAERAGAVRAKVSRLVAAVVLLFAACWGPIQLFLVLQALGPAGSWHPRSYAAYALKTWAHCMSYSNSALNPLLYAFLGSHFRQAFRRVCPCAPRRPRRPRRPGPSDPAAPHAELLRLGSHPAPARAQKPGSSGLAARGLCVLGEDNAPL
# Summary of the method: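 Agonist mode: intracellular calcium rise tracked at 1 s intervals over 3 min (480/540 nm) immediately after compound addition to dye-loaded KISS1R-HEK293 stable cells. Each compound tested at 15 concentrations in triplicate.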
# [5] = G protein-coupled receptor (GPCR) small molecule agonists, calcium flux assay: HEK293 wild type cell line counter screen (AID 1920065)
# Summary of the method: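 Calcium flux counter screen: compound added in agonist mode at 15 concentrations in triplicate to dye-loaded parental HEK293 cells. Fluorescence (480/540) read kinetically for 3 min; ATP served as positive control.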
# [6] = p53 small molecule agonists, cell-based qHTS assay: qHTS cell viability counter screen (AID 1963581); further: nearly all actives have a fitted effect of over 45% in size
# Summary of the method: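 Counter screen read by CellTiter-Glo luminescence (ATP content, 30 min at room temperature), run in the same wells as the beta-lactamase reporter read. HCT-116 p53RE-bla cells saw compounds for 16 h at 37 C.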
# [7] = biological target: 5-hydroxytryptamine receptor 2A (Homo sapiens) (UniProt P28223); assay: 5-hydroxytryptamine receptor 2A (HTR2A) small molecule antagonists, cell-based qHTS assay (AID 1963586); further: nearly all actives have a fitted effect of over 45% in size
# 5-hydroxytryptamine receptor 2A (Homo sapiens), sequence (P28223 whole entry, looked up): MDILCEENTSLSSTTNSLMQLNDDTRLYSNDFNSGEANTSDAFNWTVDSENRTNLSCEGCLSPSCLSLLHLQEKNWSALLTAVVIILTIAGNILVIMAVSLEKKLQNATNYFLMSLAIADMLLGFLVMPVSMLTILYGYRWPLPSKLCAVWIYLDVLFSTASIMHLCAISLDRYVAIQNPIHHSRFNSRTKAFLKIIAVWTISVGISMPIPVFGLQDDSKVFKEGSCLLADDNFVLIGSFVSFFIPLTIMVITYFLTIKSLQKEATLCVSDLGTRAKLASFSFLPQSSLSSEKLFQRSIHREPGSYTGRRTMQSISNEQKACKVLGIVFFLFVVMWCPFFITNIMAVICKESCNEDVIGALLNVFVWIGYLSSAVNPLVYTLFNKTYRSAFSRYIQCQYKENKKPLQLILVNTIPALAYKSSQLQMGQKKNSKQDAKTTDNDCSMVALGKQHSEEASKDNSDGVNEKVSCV
# Summary of the method: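 CHO cells stably expressing human HTR2A were plated for 18 h at 37 C, then loaded with calcium dye for 1 h. Compounds were preincubated 5 min at room temperature before DOI (4 nM solution) was added. Kinetic fluorescence was read for 3 min.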
# [8] = biological target: 5-hydroxytryptamine receptor 2A (Homo sapiens) (UniProt P28223); assay: 5-hydroxytryptamine receptor 2A (HTR2A) small molecule agonists, cell-based qHTS assay (AID 1963587); further: nearly all actives have a fitted effect of over 30% in size; further: potency means the concentration at half of the fitted maximal effect
# Summary of the method: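 Kinetic calcium-flux fluorescence (2 min, 1 sec intervals) after compound addition in agonist mode. HTR2A-CHO cells were cultured 18 h, then dye-loaded 1 h at 37 C.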
# [9] = biological target: Muscarinic acetylcholine receptor M1 (Homo sapiens) (UniProt P11229); assay: Cholinergic receptor muscarinic 1 (CHRM1) small molecule agonists, cell-based qHTS assay (AID 1963589); further: nearly all actives have a fitted effect of over 35% in size
# Muscarinic acetylcholine receptor M1 (Homo sapiens), sequence (P11229 whole entry, looked up): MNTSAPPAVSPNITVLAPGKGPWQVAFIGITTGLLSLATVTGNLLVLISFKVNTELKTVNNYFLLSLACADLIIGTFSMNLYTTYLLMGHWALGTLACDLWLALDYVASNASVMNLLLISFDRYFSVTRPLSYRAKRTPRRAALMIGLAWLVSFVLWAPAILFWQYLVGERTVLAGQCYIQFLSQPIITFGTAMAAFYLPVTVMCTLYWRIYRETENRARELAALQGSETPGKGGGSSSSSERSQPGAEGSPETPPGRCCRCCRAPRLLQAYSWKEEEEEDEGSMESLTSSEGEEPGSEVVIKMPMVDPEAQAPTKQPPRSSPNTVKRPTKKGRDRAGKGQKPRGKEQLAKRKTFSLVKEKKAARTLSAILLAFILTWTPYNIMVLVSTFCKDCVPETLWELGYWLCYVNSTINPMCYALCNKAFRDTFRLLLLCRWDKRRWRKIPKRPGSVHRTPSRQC
# Summary of the method: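 Agonist-mode calcium-flux screen: compounds at 15 concentrations, three independent runs, were pin-transferred onto dye-loaded human CHRM1-CHO cells. Fluorescence was then recorded kinetically every second over minutes.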
# [10] = cAMP Responsive Elements (CRE) small molecule antagonists, cell-based qHTS assay (AID 1963591; active means well fitted inhibition curve with a large enough effect in the signal ratio in the repeat runs, not every such curve was filed as active; the % refers to the signal ratio)
# Summary of the method: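 Antagonist mode: compounds are added alongside the adenylyl cyclase activator NKH477 (0.25 uM final) to CRE-bla HEK293T cells for 3 h. LiveBLAzer FRET substrate, 2 h at room temperature, reports bla expression.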
# [11] = biological target: Beta-2 adrenergic receptor (Homo sapiens) (UniProt P07550); assay: Adrenergic beta2 receptor (ADRB2) small molecule antagonists, cell-based qHTS assay (AID 1963592); further: series mostly up to about 92 µM; nearly all actives have a fitted effect of over 50% in size
# Beta-2 adrenergic receptor (Homo sapiens), sequence (P07550 whole entry, looked up): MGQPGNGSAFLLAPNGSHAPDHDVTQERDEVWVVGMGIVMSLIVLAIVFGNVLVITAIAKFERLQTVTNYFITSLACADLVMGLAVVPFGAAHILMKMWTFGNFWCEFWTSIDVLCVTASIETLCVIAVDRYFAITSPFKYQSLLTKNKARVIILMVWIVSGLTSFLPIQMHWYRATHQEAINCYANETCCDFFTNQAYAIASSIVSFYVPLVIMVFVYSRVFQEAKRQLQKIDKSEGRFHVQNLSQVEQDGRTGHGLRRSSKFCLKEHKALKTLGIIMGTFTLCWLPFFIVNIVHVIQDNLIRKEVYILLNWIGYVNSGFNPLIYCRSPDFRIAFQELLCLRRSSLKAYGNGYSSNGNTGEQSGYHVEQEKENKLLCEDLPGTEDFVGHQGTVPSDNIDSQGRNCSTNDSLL
# Summary of the method: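 Assay format: CHO-ADRB2 cells, 18-20hr seeding at 37C/5% CO2, then compound plus 1nM isoproterenol agonist mix for 0.5hr RT. Homogeneous time-resolved fluorescence cAMP detection after 1hr, expressed as 665/615 nm ratio.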
# [12] = biological target: Beta-2 adrenergic receptor (Homo sapiens) (UniProt P07550); assay: Adrenergic beta2 receptor (ADRB2) small molecule agonists, cell-based qHTS assay (AID 1963593);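 further: CHO cells stably overexpressing human ADRB2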
# Summary of the method: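 CHO cells stably over-expressing ADRB2 were plated overnight at 37C, then dosed with compounds plus a stimulation mix containing 100uM IBMX and 25uM Ro-20-1724 for 0.5hr at room temperature. cAMP was measured by HTRF competition, 1hr.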
# [13] = biological target: D(2) dopamine receptor (Homo sapiens) (UniProt P14416); assay: Dopamine D2 receptor (DRD2) small molecule agonists, cell-based qHTS assay (AID 1963594); further: nearly all actives have a fitted effect of over 35% in size
# D(2) dopamine receptor (Homo sapiens), sequence (P14416 whole entry, looked up): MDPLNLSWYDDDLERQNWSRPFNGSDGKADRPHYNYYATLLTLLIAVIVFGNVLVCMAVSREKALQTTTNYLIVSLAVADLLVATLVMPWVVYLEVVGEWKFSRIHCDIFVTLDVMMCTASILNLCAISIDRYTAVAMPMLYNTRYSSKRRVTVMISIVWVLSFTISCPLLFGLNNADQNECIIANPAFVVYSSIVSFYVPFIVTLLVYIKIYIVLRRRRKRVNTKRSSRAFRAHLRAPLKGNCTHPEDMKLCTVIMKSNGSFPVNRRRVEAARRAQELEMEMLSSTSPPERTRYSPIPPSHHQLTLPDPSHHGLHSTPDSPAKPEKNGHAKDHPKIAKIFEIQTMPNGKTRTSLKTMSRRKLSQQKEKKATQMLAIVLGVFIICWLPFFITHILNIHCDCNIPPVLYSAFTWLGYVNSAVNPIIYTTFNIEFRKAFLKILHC
# Summary of the method: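 cAMP accumulation in DRD2-HEK293 cells measured by HTRF after 1 h detection; compounds added 10 min before NKH477 (200nM […]) forskolin-analogue stimulation, 30 min at room temperature, with Ro20-1724 present at 0.1 mM final.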
# [14] = biological target: D(2) dopamine receptor (Homo sapiens) (UniProt P14416); assay: Dopamine D2 receptor (DRD2) small molecule antagonists, cell-based qHTS assay (AID 1963595; active means well fitted inhibition curve with a large enough effect in the signal ratio in the repeat runs, with a control signal flat; the % refers to the signal ratio)
# Summary of the method: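 HEK293 cells stably expressing DRD2, preincubated with 0.1 mM Ro20-1724 and compounds 10 min, were stimulated with 200 nM NKH477 plus 12 nM quinpirole for 30 min at room temperature; cAMP measured by HTRF (665/620 nm).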
# [15] = p53 small molecule agonists, cell-based qHTS assay with rat liver microsomes (AID 1963578)
# Summary of the method: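 Compound in DMSO added to p53RE-bla cells 5 h post-plating; rat microsomes/NADPH 0.5 mg/mL final; 16 h, 37 C; LiveBLAzer 2 h RT.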
# [16] = p53 small molecule agonists, cell-based qHTS assay with human liver microsomes: qHTS cell viability counter screen (AID 1963579); further: nearly all actives have a fitted effect of over 45% in size
# Summary of the method: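 HLM-supplemented (0.5 mg/mL final) and NADPH-supplemented (0.5 mg/mL final) p53RE-bla cultures, 4,000 cells per well, were dosed with compounds in DMSO for 16 h at 37 C; luminescent ATP detection (CellTiter-Glo, 30 min, room temperature) quantified surviving cells.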
# [17] = p53 small molecule agonists, cell-based qHTS assay with rat liver microsomes: qHTS cell viability counter screen (AID 1963580); further: nearly all actives have a fitted effect of over 45% in size
# Summary of the method: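 Cytotoxicity counter screen: intracellular ATP read by CellTiter-Glo luminescence in the p53 reporter wells. HCT-116 p53RE-bla cells were treated for 16 h at 37 C alongside rat liver microsomes and NADPH, each 0.5 mg/mL final.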
# [18] = p53 small molecule agonists, cell-based qHTS assay (AID 1963582; active means well fitted activation curve with a large enough effect in the signal ratio in the repeat runs, not every such curve was filed as active; the % refers to the signal ratio)
# Summary of the method: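 Read-out is beta-lactamase FRET fluorescence after 2 h at room temperature with LiveBLAzer B/G substrate. p53 response element-bla cells were treated 16 h at 37 C with compounds in DMSO, added 5 h after seeding.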
# [19] = biological target: Muscarinic acetylcholine receptor M1 (Homo sapiens) (UniProt P11229); assay: Cholinergic receptor muscarinic 1 (CHRM1) small molecule antagonists, cell-based qHTS assay (AID 1963588); further: nearly all actives have a fitted effect of over 40% in size
# Summary of the method: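 Compounds were tested at 15 concentrations in three independent runs. Dye-loaded CHRM1-CHO cells were exposed 5 min at room temperature before stimulation by acetylcholine added at 50nM. Intracellular calcium was read kinetically on FDSS for 3 min.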
# [20] = cAMP Responsive Elements (CRE) small molecule agonists, cell-based qHTS assay (AID 1963590)
# Summary of the method: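 Agonist mode: compound added to CRE-bla HEK 293T cells (2,000/well, 18 h after plating) for 3 h at 37 C/5% CO2. Reporter activity detected via FRET beta-lactamase substrate, 2 h room-temperature loading.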
smiles,measurement,setting,value
CN(C)c1ccc(C(=N)c2ccc(N(C)C)cc2)cc1,Potency,[1],24 µM (active) and 23.4 µM (active)
same,Potency,[2],60.4 µM (active) and 52.4 µM (active)
same,Potency,[3],29.7 µM (active)
same,Potency,[4],inactive
same,Potency,[5],inactive
same,Potency,[6],inactive
same,Potency,[7],inactive
same,Potency,[8],inactive
same,Potency,[9],inactive
same,Potency,[10],inactive
same,Potency,[11],inactive
same,Potency,[12],inactive
same,Potency,[13],inactive
same,Potency,[14],inactive
CC(=O)OCC(=O)Nc1cc(C#N)cc(NC(=O)COC(C)=O)c1Cl,Potency,[1],inactive
same,Potency,[2],inactive
same,Potency,[3],inactive
same,Potency,[4],inactive
same,Potency,[5],inactive
same,Potency,[15],inactive
same,Potency,[16],inactive
same,Potency,[17],inactive
same,Potency,[6],inactive
same,Potency,[18],inactive
same,Potency,[7],inactive
same,Potency,[8],inactive
same,Potency,[19],inactive
same,Potency,[9],inactive
same,Potency,[20],inactive
same,Potency,[10],inactive
same,Potency,[11],inactive
same,Potency,[12],inactive
same,Potency,[14],inactive
O=P(OC(CCl)CCl)(OC(CCl)CCl)OC(CCl)CCl,Potency,[1],inactive
same,Potency,[2],inactive
same,Potency,[3],inactive
same,Potency,[4],inactive
same,Potency,[5],inactive
same,Potency,[15],inactive
same,Potency,[16],inactive
same,Potency,[17],inactive
same,Potency,[6],inactive
same,Potency,[18],inactive
same,Potency,[7],inactive
same,Potency,[8],43.4 µM (active) and 2.19 µM (active)
same,Potency,[19],inactive
same,Potency,[9],inactive
same,Potency,[10],inactive
same,Potency,[11],inactive
same,Potency,[13],inactive
CCN(CCO)c1cccc(C)c1,Potency,[1],inactive
same,Potency,[2],inactive
same,Potency,[3],inactive
same,Potency,[4],inactive
same,Potency,[5],inactive
same,Potency,[15],inactive
same,Potency,[16],inactive
same,Potency,[17],inactive
same,Potency,[6],inactive
same,Potency,[18],inactive
same,Potency,[7],inactive
same,Potency,[19],inactive
same,Potency,[9],inactive
same,Potency,[20],inactive
same,Potency,[10],inactive
same,Potency,[11],inactive
same,Potency,[13],inactive
same,Potency,[14],inactive
CCC(=O)OC(C)c1ccccc1 (stereo not drawn),Potency,[1],inactive
same,Potency,[2],inactive
same,Potency,[3],inactive
same,Potency,[4],inactive
same,Potency,[5],inactive
same,Potency,[15],inactive
same,Potency,[16],inactive
same,Potency,[17],inactive
same,Potency,[6],inactive
same,Potency,[18],inactive
same,Potency,[7],inactive
same,Potency,[8],inactive
same,Potency,[9],inactive
same,Potency,[20],inactive
same,Potency,[10],inactive
same,Potency,[11],inactive
same,Potency,[13],inactive
same,Potency,[14],inactive
C=CC(=O)OCCOC1C2CCC1C1CC=CC12 (stereo not drawn),"activity change, negative = cytotoxicity",[1],0.243% [at 19 µM] (inactive)
same,"activity, positive = activation",[2],-2.46% [at 19 µM] (inactive)
same,activity change,[3],"-0.687% [at 11.8 µM, stronger effect = higher value] (inactive)"
same,activation,[4],0.154% [at 15.8 µM] (inactive)
same,activation,[5],0.0334% [at 11.8 µM] (inactive)
same,activation,[15],-1.33% [at 13.6 µM] (inactive)
same,"activity change, negative = cytotoxicity",[16],-0.599% [at 13.5 µM] (inactive)
same,"activity change, negative = cytotoxicity",[17],-0.677% [at 13.5 µM] (inactive)
same,"activity change, negative = cytotoxicity",[6],10.1% [at 13.5 µM] (inactive)
same,activation,[18],-0.725% [at 13.5 µM] (inactive)
same,"activity, negative = inhibition",[7],14.3% [at 12.7 µM] (inactive)
same,activation,[8],-3.51% [at 15.9 µM] (inactive)
same,"activity, negative = inhibition",[19],1.12% [at 12.6 µM] (inactive)
same,activation,[20],-0.462% [at 19 µM] (inactive)
same,"activity change, negative = inhibition",[10],-8.52% [at 18.9 µM] (inactive)
same,"activity change, negative = inhibition",[11],-1.49% [at 19 µM] (inactive)
same,activation,[12],-22.8% [at 19 µM] (inactive)
same,activation,[13],-2.06% [at 19 µM] (inactive)
same,"activity change, negative = inhibition",[14],7.6% [at 18.9 µM] (inactive)
CC1(C)C(O)C(C)(C)C1O (stereo not drawn),Potency,[1],inactive
same,Potency,[2],inactive
same,Potency,[3],inactive
same,Potency,[4],inactive
same,Potency,[5],inactive
same,Potency,[15],inactive
same,Potency,[16],inactive
same,Potency,[17],inactive
same,Potency,[6],inactive
same,Potency,[7],inactive
same,Potency,[8],inactive
same,Potency,[19],inactive
same,Potency,[9],inactive
same,Potency,[20],inactive
same,Potency,[10],inactive
same,Potency,[11],inactive
same,Potency,[12],inactive
same,Potency,[14],inactive
